Hits are enriched below; roughly 12% of the tested compounds scored in any of these assays.
JMJD2A Tudor – qHTS Assay for Inhibitors of JMJD2A-Tudor Domain. Lysine-specific demethylase 4A (Homo sapiens), O75164. 4.4% of 390,000 active. Potency, µM (doses to about 114 µM), inactives show at the highest dose activity change, negative = inhibition, usual class: inhibitors. AlphaScreen JMJD2A-Tudor / H3K4me3 peptide binding. AID 504339, 2011; note: % is set by controls: 0 for no effect and ±100 for the full control effect; nearly all actives have a fitted effect of over 50% in size
HP1b chromo inh – HTS for Inhibitors of HP1-beta Chromodomain Interactions with Methylated Histone Tails | AlphaScreen HP1-beta / biotin-H3K9me3 peptide binding | Potency, µM (doses to about 114 µM), for the others: at the top dose activity change, negative = inhibition, actives largely listed as inhibitors | 0.56% of 390,000 active | AID 540317, 2011; note: nearly all actives have a fitted effect of over 70% in size
Target sequence (P83916 whole entry, looked up): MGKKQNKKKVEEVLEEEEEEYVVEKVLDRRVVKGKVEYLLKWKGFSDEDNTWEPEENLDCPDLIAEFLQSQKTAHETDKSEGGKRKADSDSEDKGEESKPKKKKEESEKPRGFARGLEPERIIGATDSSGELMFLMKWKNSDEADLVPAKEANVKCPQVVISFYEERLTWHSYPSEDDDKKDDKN
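Compound inhibition of the preformed complex between 50 nM HP1-beta and 50 nM biotinylated H3K9me3 peptide was read by AlphaScreen. Buffer was PBS pH 7.4 with 0.01% Tween-20. Incubations ran 30 min at room temperature, with 10 ug/mL donor/acceptor beads.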
Sfp inh – qHTS Assay for Inhibitors of Bacillus subtilis Sfp phosphopantetheinyl transferase (PPTase) | 4'-phosphopantetheinyl transferase ffp (Bacillus subtilis), Q9F4F7 | Biochemical Sfp PPTase activity, qHTS | Potency, µM, for the others: largest response in the series, negative = inhibition, hits mostly inhibitors | 3.5% of 310,000 active | AID 1490, 2009;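 note: the enzyme is Sfp with the accession as filed and its product quenches rhodamine fluorescence; 0% = enzyme reaction without inhibitor and -100% = no enzyme wells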
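Fluorescence-quenching assay with 15 nM Sfp, 5 uM rhodamine-CoA and 12.5 uM BHQ-2-labelled ybbR peptide in pH 7.6 Hepes/MgCl2 buffer. Enzyme was pre-incubated with compound for 15 min at room temperature. Rate was taken from the 30-min fluorescence change (525/598 nm).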
BAZ2B block – qHTS Assay for Inhibitors of BAZ2B; Bromodomain adjacent to zinc finger domain protein 2B (Homo sapiens), Q9UIF8; AlphaScreen BAZ2B-H3K14Ac peptide displacement; Potency, µM (titrated, usually from 114 µM), without a hit: at the highest dose activity change, negative = inhibition, actives largely listed as inhibitors; 4.4% of 360,000 active; AID 504333, 2011; note: % is set by controls: 0 for no effect and ±100 for the full control effect; nearly all actives have a fitted effect of over 60% in size
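Compounds, titrated to a top concentration of 110 uM, were incubated 30 min at room temperature with preformed BAZ2B/acetyl-K14 H3 peptide complex (50 nM each). Proximity signal was measured by AlphaScreen after 20 min with beads.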
PLK1 PBD block – qHTS for Inhibitors of PLK1-PDB (polo-like kinase 1 - polo-box domain): Primary Screen | Serine/threonine-protein kinase PLK1 (Homo sapiens), P53350 | Plk1 PBD binding of FITC phosphopeptide, fluorescence polarization | Potency, µM, inactives show max response, negative = inhibition, hits mostly inhibitors | 2.8% of 360,000 active; note: series mostly up to about 57 µM; % is set by controls: 0 for no effect and ±100 for the full control effect; nearly all actives have a fitted effect of over 65% in size
G9a inh – qHTS Assay for Inhibitors of Histone Lysine Methyltransferase G9a; Potency, µM (titrated, usually from 102 µM), without a hit: at the highest dose activity, negative = inhibition, actives largely listed as inhibitors; AID 504332, 2011; G9a H3K9 monomethylation, AlphaScreen, 2 h; 8.8% of 350,000 active; Histone-lysine N-methyltransferase EHMT2 (Homo sapiens), Q96KQ7; note: % is set by controls: 0 for no effect and ±100 for the full control effect; nearly all actives have a fitted effect of over 75% in size
Target sequence (Q96KQ7 913-1193 limits assumed): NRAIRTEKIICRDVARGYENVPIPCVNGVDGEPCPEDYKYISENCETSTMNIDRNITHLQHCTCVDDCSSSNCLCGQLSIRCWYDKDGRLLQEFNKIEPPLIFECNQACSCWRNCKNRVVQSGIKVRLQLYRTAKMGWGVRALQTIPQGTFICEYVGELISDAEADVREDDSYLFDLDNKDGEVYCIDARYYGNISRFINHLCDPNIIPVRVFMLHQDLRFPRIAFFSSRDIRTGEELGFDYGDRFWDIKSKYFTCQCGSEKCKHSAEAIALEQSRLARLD
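Step 1: enzyme (final 20 nM) with compound, 15 min RT. Step 2: substrate peptide 500 nM and SAM 20 uM, 2 h RT. Step 3: anti-H3K9me1 antibody and AlphaScreen beads, 10 min, then plate read.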
The depositor's hits bear a star; [ ] = dose if it differs, or a comment. Calls come from the whole dose curve; as a rule, active = well fitted curve in the direction sought with a large enough effect; inconclusive = small, poorly fitted or top-dose-only effect, or another doubt; inactive = no such curve, though single readings can be large; an effect the other way counts as inactive or inconclusive. Potency is the fitted concentration of half-maximal effect.

For O=C(Cn1ncc(Cl)c(Cl)c1=O)N1CCOCC1 the results were JMJD2A Tudor -16.1%, HP1b chromo inh 34.6%, Sfp inh 12.2%, BAZ2B block -2.8%, PLK1 PBD block -1.7% and G9a inh 10.5%.
Screening CCOC(=O)N1CCC(N2C(=O)c3ccccc3C2Nc2cc(Cl)c(OC)cc2OC)CC1 (stereo not given) returned JMJD2A Tudor inconclusive, HP1b chromo inh -19.7%, Sfp inh 3.2%, BAZ2B block 44.7µM*, PLK1 PBD block -5.8% and G9a inh 44.7µM*.
`CC1CCN(S(=O)(=O)c2ccc3c(c2)N(CC(=O)NC(C)C)C(=O)CO3)CC1` gave JMJD2A Tudor 0.6%, HP1b chromo inh -9.9%, BAZ2B block 9.2% and G9a inh -8.9%[59 µM].
O=C(NCC1CCCO1)c1nn2c(C(F)(F)F)cc(-c3ccc(Br)o3)nc2c1Br (stereo not given) was read as JMJD2A Tudor -4.9%, HP1b chromo inh -3.0%, Sfp inh 50.1µM*, BAZ2B block 2.2%, PLK1 PBD block -17.7% and G9a inh 50.1µM*.
For Cc1cn2c(=O)cc(COC(=O)c3cccc(NC(=O)c4ccccc4Cl)c3)nc2s1 the results were JMJD2A Tudor -18.2%, HP1b chromo inh -7.5%, BAZ2B block -5.4% and G9a inh 1.9%[59 µM].
`Oc1ccc(O)c(Cc2nc3ccccc3[nH]2)c1` gave JMJD2A Tudor 10µM*, HP1b chromo inh inconclusive, Sfp inh 35.5µM*, BAZ2B block -34.0%, PLK1 PBD block -17.3% and G9a inh 3.16µM*.
`O=C(c1ccc(N2CCCS2(=O)=O)cc1)N1CCN(c2ccccc2)CC1` gave JMJD2A Tudor -16.4%, HP1b chromo inh -2.9%, Sfp inh 15.9%, BAZ2B block -1.0%, PLK1 PBD block -6.0% and G9a inh inconclusive.
`Oc1ccc(C2C(c3ccccc3)=NN=C(c3ccc(Cl)cc3)N2O)c(O)c1` (stereo not given) gave JMJD2A Tudor -30.3%, HP1b chromo inh 1.0%, Sfp inh -21.9%, BAZ2B block -31.8%, PLK1 PBD block -3.1% and G9a inh 11.2µM*.
For COc1ccc([C@@H]2[C@@H]3C(=O)N(C(C)(C)C)C(=O)[C@@H]3[C@]3(C)C(=O)N(c4ccc(C(F)(F)F)cc4)C(=O)N23)cc1 the results were JMJD2A Tudor -25.5%, HP1b chromo inh 42.9%, Sfp inh 13.1%, BAZ2B block -25.0%, PLK1 PBD block 4.0% and G9a inh 2.2%.
Cc1cccc(-c2nc(CN3CCCC(C(=O)N4CCN(c5cc(Cl)ccc5C)CC4)C3)c(C)o2)c1 (stereo not given) was read as JMJD2A Tudor -33.3%, HP1b chromo inh 0.7%, BAZ2B block inconclusive and G9a inh 14.1µM*.
Screening COc1ccc(CC(=O)NNC(=S)NC(=O)c2cccnc2)cc1 returned JMJD2A Tudor 20µM*, HP1b chromo inh 14.7%, Sfp inh inconclusive, BAZ2B block 10.6% and PLK1 PBD block inconclusive.
For Cc1ccc(-c2c(C(=O)N3CCN(c4cccc(C)c4C)CC3)oc(=O)c3ccccc23)cc1 the results were JMJD2A Tudor inconclusive, HP1b chromo inh 9.3% and G9a inh inconclusive.
`COc1ccccc1C(=O)Nc1ccc(S(=O)(=O)Nc2nc(C)cc(C)n2)cc1` gave JMJD2A Tudor -12.0%, HP1b chromo inh 38.2%, BAZ2B block -11.2% and G9a inh 0.8%[59 µM].
For COc1ccc(NC(=O)CN(C)C(=O)Cc2ccsc2)cc1 the results were JMJD2A Tudor -1.8%, HP1b chromo inh 32.5%, Sfp inh 13.1%, BAZ2B block 0.4%, PLK1 PBD block -9.3% and G9a inh 11.9%[12.7 µM].
`O=C1CCc2cc(NS(=O)(=O)c3ccc([N+](=O)[O-])cc3)cc3c2N1CC3` gave JMJD2A Tudor -18.6%, HP1b chromo inh 20.6%, BAZ2B block 2.6%, PLK1 PBD block -4.2% and G9a inh 44.7µM*.
Cc1cccc(NC(=S)N/N=C/c2c[nH]c3ccccc23)c1 was read as JMJD2A Tudor inconclusive, HP1b chromo inh inconclusive, Sfp inh 1.4%, BAZ2B block 50.1µM*, PLK1 PBD block -12.6% and G9a inh -20.8%[59 µM].
`Cn1cc(SCC(=O)Nc2ccc3c(c2)OCO3)c2ccccc21` gave JMJD2A Tudor -32.4%, HP1b chromo inh 17.2%, Sfp inh inconclusive, BAZ2B block 13.4%, PLK1 PBD block -22.6% and G9a inh 25.1µM*.
For COc1ccccc1CNc1cc(-c2ccccc2OC)ncn1 the results were Sfp inh -11.9% and G9a inh -7.2%[0.501 µM].
For Cc1[nH]c2ccccc2c1/C=N/NC(=O)c1ccccc1 the results were JMJD2A Tudor -13.4%, HP1b chromo inh 35.9%, Sfp inh -2.9%, BAZ2B block -4.8%, PLK1 PBD block 1.7% and G9a inh 14.6%.
For CCn1c(C)[n+](Cc2ccccc2)c2ccc(C(=O)OC)cc21 the results were JMJD2A Tudor -3.1%, HP1b chromo inh -2.5%, Sfp inh -8.2%, PLK1 PBD block -12.3% and G9a inh 31.6µM*.
For COc1ccccc1OCCNC(=O)C(CCSC)NS(=O)(=O)c1ccccc1F (stereo not given) the results were JMJD2A Tudor -20.7%, HP1b chromo inh 10.4%, BAZ2B block -10.6%, PLK1 PBD block -3.2% and G9a inh -24.1%.
Screening CN1CCN(S(=O)(=O)c2ccc(NC(=O)Cc3cccs3)cc2)CC1 returned JMJD2A Tudor -23.4%, HP1b chromo inh 11.2%, Sfp inh 11.5%, BAZ2B block -30.2%, PLK1 PBD block -8.5% and G9a inh -30.8%[12.7 µM].
Screening Cc1n[nH]c(=O)nc1Nc1ccc(O)cc1 returned JMJD2A Tudor -12.8%, HP1b chromo inh 10.8%, Sfp inh -4.2%, BAZ2B block 9.0%, PLK1 PBD block -11.8% and G9a inh 79.4µM*.
For O=C(Nc1ccc(Br)cc1)C(c1ccccc1)c1ccccc1 the results were JMJD2A Tudor -2.7%, HP1b chromo inh 30.7%, Sfp inh 9.8%, BAZ2B block -0.3%, PLK1 PBD block 1.4% and G9a inh 5.4%.
`Brc1ccc(-c2nc3ncccn3c2Nc2ccc3c(c2)OCCO3)o1` gave JMJD2A Tudor inconclusive, HP1b chromo inh -4.8%, Sfp inh -20.5%, BAZ2B block 50.1µM*, PLK1 PBD block -6.3% and G9a inh inconclusive.
For CCOc1cccc(C(=O)NC(=S)Nc2ccc(Cl)cc2C(=O)O)c1 the results were JMJD2A Tudor inconclusive, HP1b chromo inh inconclusive, Sfp inh 44.7µM*, BAZ2B block -7.0%, PLK1 PBD block 5.32µM* and G9a inh 39.8µM*.
Cc1cccc(-n2c(=O)c3c(c4cc(C)ccc4n3C)n(CC(=O)NCC3CCCO3)c2=O)c1 (stereo not given) was read as JMJD2A Tudor 8.3%, HP1b chromo inh 25.2%, BAZ2B block -3.7% and G9a inh -0.2%[59 µM].
